M1 ag parental: M1 agonist counterscreen hit in parental CHO-K1 cells. activation, % at 3 µM. Fluo-8 calcium fluorescence; scaled to maximal ATP response, vehicle zero. AID 602248. actives 0.48% (n = 360,000); in the data active means activation above about 15%;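 further: untransfected CHO-K1 host cells lacking M1 receptor as counterscreen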
M1 ag: activates human CHRM1 receptor. P11229. CHO-K1 hM1, Fluo-8 calcium fluorescence, agonist mode; 0% DMSO, 100% acetylcholine EC100. activation, % at 3 µM. actives 0.33% (n = 360,000);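 active means activation above the run's mean compound activation plus 3 SD, cut at about 16% in these data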;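 further: peak over basal fluorescence ratio within a 140 s kinetic read after compound addition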
Target sequence (P11229 whole entry, looked up): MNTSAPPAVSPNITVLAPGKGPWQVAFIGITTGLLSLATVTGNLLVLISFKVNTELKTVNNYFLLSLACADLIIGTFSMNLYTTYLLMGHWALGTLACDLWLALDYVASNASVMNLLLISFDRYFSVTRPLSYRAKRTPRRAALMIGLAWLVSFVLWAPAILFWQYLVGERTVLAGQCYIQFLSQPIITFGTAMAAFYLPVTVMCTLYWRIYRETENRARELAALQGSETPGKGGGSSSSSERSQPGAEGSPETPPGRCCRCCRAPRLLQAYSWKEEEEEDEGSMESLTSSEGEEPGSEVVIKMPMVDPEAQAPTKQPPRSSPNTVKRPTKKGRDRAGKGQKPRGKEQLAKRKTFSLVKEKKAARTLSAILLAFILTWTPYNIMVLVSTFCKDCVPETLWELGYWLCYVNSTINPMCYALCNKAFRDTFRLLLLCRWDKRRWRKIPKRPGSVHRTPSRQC
CHO-K1 Ca antag: M1 antagonist counterscreen hit in parental CHO-K1 cells; inhibition, % at 3 µM; actives 0.6% (n = 360,000); ATP-induced calcium, Fluo-8 fluorescence;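 active means inhibition above a per-plate cutoff, the plate's mean sample inhibition plus 3 SD, cut at about 24% in these data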
M1 antag: human CHRM1 antagonism. P11229. CHO-K1 hM1, Fluo-8 calcium fluorescence, ACh EC80 antagonist. inhibition, % at 3 µM. actives 1.3% (n = 360,000);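 active means percent inhibition above its own plate's cutoff, namely the mean of that plate's compound wells plus 3 SD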;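 further: peak over basal fluorescence ratio during 140 s after agonist addition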
M1 PAM parental: M1 PAM counterscreen hit in parental CHO-K1 cells; activation, % at 3 µM; ATP EC20, Fluo-8 calcium fluorescence; 0% at ATP EC20, 100% at ATP max; AID 602247; actives 0.02% (n = 360,000);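 active means activation above the run cutoff, the mean activation of all test compounds plus 3 SD, cut at about 40% in these data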;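 further: peak over basal fluorescence ratio in a 140 s read after ATP addition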
M1 PAM: human CHRM1 positive allosteric modulation. P11229. CHO-K1 hM1, Fluo-8 calcium fluorescence, ACh EC20; 0% = ACh EC20, 100% = maximal ACh. activation, % at 3 µM. actives 0.088% (n = 360,000). AID 588819; in the data active means activation above about 19%, passing the limit was not always enough
Each line names hits and unclear results; the compound was inactive in the other large screens. An excerpt weighted towards active compounds, which were near 2.4% of everything screened.

O=C(COc1ccc(S(=O)(=O)N2CCCCC2)cc1)N1CCCC1	none
OC(CC#CCN1CCOCC1)(c1ccccc1)c1ccccc1	none
Cc1ccc(N(C)S(=O)(=O)c2cccc(C(=O)OCC(=O)c3c(N)n(C)c(=O)n(C)c3=O)c2)cc1	M1 antag 32.9
CC(C)(C)NC(=O)c1nc2ccccc2s1	none
O=C(OCCNc1nc(-c2ccccc2)nc2ccccc12)c1cccnc1	none
COc1ccc(NC(=O)C2(C)CCCN(C(C)C)C2)cc1OC (stereo not drawn)	M1 PAM 33.8
C#CCN(C[C@H]1[C@H](OC(=O)NCc2ccccc2)[C@H](OC(=O)NCc2ccccc2)C[C@@H](C(=O)OC)[C@H]1C(=O)OC)S(=O)(=O)c1ccc(C)cc1	CHO-K1 Ca antag 38
COc1cc(Br)cc(CN2CCN(C/C=C/c3ccccc3)CC2)c1O	M1 antag 95.8
CC(=O)c1c(C)[nH]c(C(=O)CSc2ccc(F)cc2)c1C	M1 ag parental 15, M1 antag 33
CCC(c1nnnn1Cc1cccs1)N1CCN(c2nc3ccccc3s2)CC1 (stereo not drawn)	CHO-K1 Ca antag 48 (no result: M1 PAM)
CCn1c(Cc2ccccc2)nnc1SCC(=O)c1c(N)n(C2CC2)c(=O)[nH]c1=O	none
CC1CCCN(C(=O)c2cc3ccccc3cc2O)C1 (stereo not drawn)	none
CCc1c(C#N)c(SCCC(=O)Nc2cccc(OC)c2)nc2c1C(=O)CC(C)(C)C2	none
COc1ccc(-n2nc(C(=O)NCC(=O)NCCN(C)C)c3ccccc3c2=O)c(OC)c1	none
CCOC(=O)C1CCN(Cc2ccc(C(=O)OC)cc2)CC1	M1 ag 43.1, M1 antag 67.1
COc1ccc(Cl)cc1S(=O)(=O)Nc1ccc2c(c1)n(C)c(=O)n2C	none
CCN(CC)CCNC(=O)c1ccc(NC(=O)c2cccc(S(=O)(=O)Nc3ccc(C)cc3)c2)cc1	M1 antag 98
Cc1cc(N2CCN(c3ccccc3)CC2)n2ncnc2n1	none
C=CCNC(=O)c1ccc(CN2CCC(Cc3ccccc3)CC2)cc1	M1 antag 74.0
Cc1ccc(Cn2c(O)c(N=O)c3ccccc32)cc1	M1 ag 20
Cn1nc(C(F)(F)F)c(-c2cccc(C(F)(F)F)c2)c1NC(=O)c1ccco1	none
Cc1ccc(NC(=O)CCOc2ccccc2C)cc1C	none
Cc1ccc(C(=O)Nc2cccc3[nH]c(C(F)(F)F)nc23)cc1	M1 ag parental 17
COc1ccc(S(=O)(=O)N2CCCC2CNC(=O)C(=O)NC2CCCC2)cc1 (stereo not drawn)	none
COc1ccc(CCNS(=O)(=O)c2ccc(Br)cc2)cc1	none
COc1cc(C(C)=O)ccc1OCCN1CCC(Cc2ccccc2)CC1	M1 antag 45.2
CCOC(=O)Cc1cc(=O)[nH]n(-c2ccccc2)c1=O	none
CN(C)Cc1ccccc1C(O)(c1ccccc1)c1ccccc1	none
Cc1noc(C(C)C)c1C(=O)Nc1ccc(-c2nnc3n2CCCCC3)cc1	M1 antag 33
Cc1ccc(S(=O)(=O)NC2=NCN(C3CCN(Cc4ccccc4)CC3)CN2)cc1	M1 antag 28.7
CN1C(=O)/C(=C\c2ccccc2F)Sc2ccc(C(=O)NC3CCN(Cc4ccccc4)CC3)cc21	none
C[C@H](O)[C@@H]1CN2CCc3c([nH]c4ccccc34)[C@@H]2C[C@@H]1N(C)C(=O)NC1CCCCC1	none
N#CN(CC(N)=O)c1nc(N2CCCCC2)nc(N2CCCCC2)n1	CHO-K1 Ca antag 28
CC(=O)c1ccc(OCC(=O)OCC(=O)Nc2sccc2C(N)=O)cc1	M1 ag parental 17.3, M1 antag 34.8
COCCCNC(=O)C[C@H]1C[C@H](C(=O)N2CCCCC2)[C@@]2(C)c3[nH]c4cc(-c5ccco5)ccc4c3CCN2C1=O	none
O=C(NCCCN1CCCC1)c1ccc2c(c1)N(Cc1ccc(F)cc1)C(=O)c1ccccc1S2=O (stereo not drawn)	none
NCCCC(=O)N1c2ccccc2Sc2ccc(Cl)cc21	M1 antag 100
CC(OC(=O)/C(C#N)=C/c1ccc(N(C)C)cc1)C(=O)N(C)Cc1ccccc1 (stereo not drawn)	M1 antag 30.2
CCN(CC)c1ccc(NC(=O)CSc2nc3ccccc3c(=O)n2-c2cc(S(=O)(=O)N(C)C)ccc2C)cc1	CHO-K1 Ca antag 24
COc1ccc(Br)cc1C(=O)NC(=S)Nc1ccc(CN2CCOCC2)cc1	M1 antag 32
Cc1ccc2c(c1)C1CN(C)CCC1N2C(=O)c1ccc(Cl)c(S(=O)(=O)N2CCOCC2)c1 (stereo not drawn)	M1 antag 79
Nc1nc(Nc2ccccc2)nc(N2CCOCC2)c1[N+](=O)[O-]	none
Cc1noc(C)c1S(=O)(=O)N(C)C[C@H]1Oc2ccc(NS(=O)(=O)c3cn(C)cn3)cc2C(=O)N([C@H](C)CO)C[C@@H]1C	none
CN(CCOc1ccc(Cl)cc1)Cc1cccc(S(=O)(=O)N(C)C)c1	M1 ag 32
CCCCOC(=O)c1ccc(NC(=O)C(=O)NCCN(C)C)cc1	none
CC(C)C(O)(CC#CCN1CCCC1)c1ccccc1 (stereo not drawn)	M1 antag 99
CC(C)[N+](C)(CCOC(=O)C1c2ccccc2Oc2ccccc21)C(C)C	M1 antag 97
NC(=O)c1ccc(NC(=O)CSc2nc3ccccc3c(=O)n2CCCN2CCOCC2)cc1	none
C/C=C/c1ccc(OCC(=O)N(CCOC)c2c(N)n(CCCC)c(=O)[nH]c2=O)c(OC)c1	none
CCCCn1c(N)c(N(CCOC)C(=O)c2cc(C)oc2C)c(=O)[nH]c1=O	CHO-K1 Ca antag 24.0
COc1cc(-c2n[nH]c(=S)n2/N=C/c2cccn2C)cc(OC)c1OC	M1 ag parental 22, M1 ag 64, M1 antag 39
Cc1ccc(C(=O)NCC(=O)OCn2nnc3ccccc3c2=O)cc1	none
CC(=O)c1c(C)[nH]c(C(=O)COc2cc(C)ccc2C(C)C)c1C	M1 antag 36.3
O=C(Nc1ccn(CCCN2CCN(Cc3cccc4ccccc34)CC2)c(=O)n1)OCc1ccccc1	M1 antag 30
CCCCCCCCCCOC(=O)Cn1c(COc2ccccc2)[n+](C)c2ccccc21	M1 antag 69.6
CN1CCCC(OC(=O)c2ccccc2F)C1 (stereo not drawn)	none
Cc1ccc(S(=O)(=O)N2CCOCC2)cc1NC(=O)COC(=O)CNC(=O)c1ccc(C(C)(C)C)cc1	none

Screening data (PubChem BioAssay)
